# Assay outcomes (PubChem)
# A selection: hits, their analogues and other compounds. The true share with any hit is near 3.1%.
# TexasRed fluor: alters Texas Red total fluorescence, flagging assay interference; AID 1479; Potency, µM (highest dose often 106 µM), inactives show at the top dose fluorescence change, negative = quenching; 0.29% of 280,000 active; TRb/SRC2 Texas Red total fluorescence interference; active = well fitted curve in either direction with a large enough effect; inconclusive = small, poorly fitted or top-dose-only effect
#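 Human TRb ligand-binding domain at 0.6 uM with 20 nM Texas Red SRC2 peptide in Tris buffer containing 1 uM T3 and 5% DMSO, incubated with compound 5 h at ambient temperature. Total fluorescence (555/632 nm) calculated as parallel + 2 × perpendicular.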
# Tau fluor cs: counter-screen for tau fibril formation inhibitors; Potency, µM (top dose mostly 57.7 µM), inactives show top-dose activity change, negative = decrease; 0.93% of 280,000 active; tau K18 P301L Alexa594 fluorescence, heparin fibrillization; note: nearly all actives have a fitted effect of over 55% in size
#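 Human tau K18 P301L (15 uM unlabeled, 0.24 uM Alexa 594-labeled) in 100 mM sodium acetate pH 7 with 20 uM heparin, 6 hr at 37 C. ThT 30 uM added, 1 hr ambient; Alexa 594 FP and total fluorescence read at 555/632 nm.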
# TRb-SRC2 inh: inhibitors of human thyroid hormone receptor beta-SRC2 interaction | 0.065% of 280,000 active | TRbeta-SRC2 peptide binding, fluorescence polarization; receptor liganded with 1 µM T3 | Potency, µM (series often up to 106 µM), for the others: at the highest dose activity change, negative = inhibition, usual class: inhibitors;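 note: plate controls were bound peptide for no effect and peptide without receptor for full effect; nearly all actives have a fitted effect of over 50% in size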
#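 Fluorescence polarization of 20 nM Texas Red SRC2 peptide (20-aa NR interaction domain) bound to 0.6 uM human TRb ligand-binding domain, with 1 uM T3, after 5 hr at ambient temperature; inhibition seen as decreased polarization.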
# Tau ThT inhib: tau fibrillization inhibition (ThT binding). P10636. recombinant tau K18 P301L, heparin-induced fibrillization, ThT fluorescence. Potency, µM (titrated, usually from 57.4 µM), without a hit: at the highest dose activity, negative = inhibition, hits mostly inhibitors. 2.1% of 270,000 active; note: nearly all actives have a fitted effect of over 55% in size
# Target sequence (P10636 561-689 P618L limits assumed): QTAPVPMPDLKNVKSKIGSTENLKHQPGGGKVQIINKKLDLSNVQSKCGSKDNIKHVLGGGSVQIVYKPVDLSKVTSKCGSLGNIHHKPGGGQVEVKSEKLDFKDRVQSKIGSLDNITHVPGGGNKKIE
#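 Fibril formation assay: tau K18 P301L at 15 uM with trace Alexa 594 label, heparin inducer 20 uM, pH 7 sodium acetate buffer, 37 C for 6 hr; endpoint ThT signal.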
# Tau FP inhib: tau fibrillization inhibition (FP) | P10636 | K18 P301L tau heparin fibrillization, Alexa594 FP, 6 h | Potency, µM (doses to about 57.7 µM), for inactives: at the highest dose activity, negative = inhibition, usual class: inhibitors | 0.39% of 280,000 active; note: nearly all actives have a fitted effect of over 55% in size
#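 FP of Alexa 594-tau after heparin (20 uM) induction. Substrate: human K18 P301L, 15 uM unlabeled, 0.24 uM labeled. Buffer 100 mM sodium acetate pH 7. 6 hr, 37 C.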
# Active calls of the source: *; ? = inconclusive; · = no result shown; ! = a repeat was not active; [ ] = dose if it differs, or a comment. Unless noted, calls come from the whole dose curve; as a rule, active = well fitted curve in the direction sought with a large enough effect; inconclusive = small, poorly fitted or top-dose-only effect, or another doubt; inactive = no such curve, though single readings can be large; an effect the other way counts as inactive or inconclusive. Unless noted, % is set by controls: 0 for no effect and ±100 for the full control effect; potency is the fitted concentration of half-maximal effect.
SMILES,TexasRed fluor,Tau fluor cs,TRb-SRC2 inh,Tau ThT inhib,Tau FP inhib
COc1cc(Cl)c(NC(=O)c2cc(S(=O)(=O)N3CCOCC3)cn2C)c(OC)c1,-21%,-9%,5%,-1%,8%
Cc1ccc(C=Nc2ccccc2C(N)=O)o1,2%,-4%,-6%,-15%,4%
O=C(COc1ccccc1F)Nc1nnc(S(=O)(=O)N2CCCCCC2)s1,5%,-13%,-11%,14µM*,-4%
CCCC(=O)C1=C(c2ccccc2)C(C#N)(C#N)C(C#N)=C1N,19%,?,?,28µM*,?
COc1ccccc1C(=O)Nc1nnc2n1CCS2,3%,0%,-2%,2%,2%
Cc1ccc(C(=O)Oc2oc(-c3ccccc3)nc2C=Nc2ccc(N(C)C)cc2)cc1,-5%,4%,-7%,?,-2%
CCC1=NNc2cccc3c(OC)ccc1c23,-18%,?,-22%,13µM*,?
O=C(ONc1ccc(N=NC(=O)c2ccccc2O)cc1)c1ccccc1,0%,?,0%,4.5µM*,1%
COc1ccc(OC)c(NC(=O)c2c(NCc3ccc(C)o3)sc3c2CCCCC3)c1,-2%,?,0%,25µM*,?
CC(=O)[C@@H]1[C@@H]2C(=O)N(C3CCCCC3)C(=O)[C@@H]2C2c3ccccc3C=CN21 (stereo not given in full),-3%,-18%,-12%,?,-15%
COc1ccccc1NC(=O)c1c(NCc2ccc(C)o2)sc2c1CCCCC2,0%,?,1%,25µM*,?
CCCC[C@@H]1CCCO[C@@](C(=O)NCCOC)(C(F)(F)F)C1,-1%,·,0%,·,·
Cn1c(O)c(/C=C2\C=Nc3ccccc32)sc1=Nc1ccc(C(=O)O)cc1,-5%,-26%,4%,·,9%
COc1ccc(NC(=S)NC(NC(=O)c2ccccc2Cl)C(Cl)(Cl)Cl)c([N+](=O)[O-])c1 (stereo not given),-1%,?,-7%,?,6%
COC(=O)c1ccccc1NC1=C/C(=N\S(=O)(=O)c2cccs2)c2ccccc2C1=O,9%,?,?,?,-10%
C/C=C/C=C/CCCCCCCO,-5%[201 µM],·,3%[201 µM],·,·
C=CCSc1nc2ccccc2n1C(=O)/C=C/c1ccc(OC)c(OC)c1,4%[53 µM],-20%,-14%[53 µM],14µM*,?
O=C(COc1cccnc1[N+](=O)[O-])c1ccc(Cl)s1,-16%,?,-19%,5µM*,10µM*
Cc1cc(C)n2nc(CC#N)c(C#N)c2n1,-1%,6%,-2%,-3%,3%
CCN(CC)CCCn1c(-c2ccccc2)nc2c(NCCOC)nc(C)nc21,0%,-10%,0%,-4%,-5%
COc1ccc(NC(=O)C2CCC(CNS(=O)(=O)c3cccc4nsnc34)CC2)cc1OC (stereo not given),?,-21%,-3%,?,3%
Cc1ccc(/C=N/NC(=O)c2cccc(S(=O)(=O)Nc3ccccc3Cl)c2)o1,-1%,-16%,6%,-12%,5%
CCN(CCNC(=O)c1ccc(CSc2nc3ccncc3[nH]2)cc1)c1ccccc1,-6%,25µM*[quencher],4%,?,1%
Cc1oc(-c2ccccc2F)nc1CS(=O)(=O)CC(=O)N1CCN(c2ccc(Cl)cc2)CC1,?,-28%,0%,?,3%
CC(C)Sc1ncc(Cl)c(C(=O)Nc2c(C(=O)Nc3ccccc3)oc3ccccc23)n1,-2%,-9%,-1%,7%,1%
Cc1ccc2nc(-c3cccc(NS(C)(=O)=O)c3)cc(-c3ccccc3)c2c1,0.1µM*[quencher],-7%,-9%[53 µM],-2%,-2%
O=C(OCn1ncc(Br)c(Br)c1=O)c1ccccc1Cl,-2%,-20%,-18%,8.9µM*,?
COC(=O)CCC(=O)OC1(C)C(=O)C2=CN(CC3CC3)C(c3ccc(OC)cc3)=CC2=C(Br)C1=O (stereo not given),-3%[11.2 µM],-4%[11.6 µM],4%[11.2 µM],11µM*!,?
